Source: PMC7862700, “An all-to-all approach to the identification of sequence-specific readers for epigenetic DNA modifications on cytosine”

Columns and labels:
Test in all cases: DAPPL (digital affinity profiling via proximity ligation, sequencing); 10 mM Tris-HCl pH 7.5, 50 mM NaCl, 1 mM DTT, 4% glycerol, room temperature, 30 min; GST-TFs on glutathione beads, 16-mer random dsDNA library, 0.1% formaldehyde crosslink after washing; high values mean tight binding
Conditions in all cases: protein: recombinant; tags: N-terminal GST; dsDNA, one strand shown
ERF = target: T1, ERF (Homo sapiens, UniProt P50548 1-548)
T1 sequence: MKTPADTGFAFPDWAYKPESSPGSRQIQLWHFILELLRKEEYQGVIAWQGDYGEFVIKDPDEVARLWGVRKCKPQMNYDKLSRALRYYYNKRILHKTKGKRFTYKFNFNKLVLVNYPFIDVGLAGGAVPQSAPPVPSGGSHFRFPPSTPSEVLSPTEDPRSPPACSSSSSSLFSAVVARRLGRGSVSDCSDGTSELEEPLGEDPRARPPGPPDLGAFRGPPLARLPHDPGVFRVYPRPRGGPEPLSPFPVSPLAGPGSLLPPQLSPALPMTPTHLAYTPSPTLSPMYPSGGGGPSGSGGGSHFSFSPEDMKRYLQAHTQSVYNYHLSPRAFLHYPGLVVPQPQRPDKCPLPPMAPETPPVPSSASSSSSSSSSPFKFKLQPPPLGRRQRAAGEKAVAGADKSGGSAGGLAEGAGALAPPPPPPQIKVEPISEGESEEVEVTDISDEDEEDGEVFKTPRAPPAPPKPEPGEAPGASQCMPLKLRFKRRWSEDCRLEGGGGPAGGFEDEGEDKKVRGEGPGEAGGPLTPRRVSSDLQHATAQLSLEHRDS
How it was run: (§1)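 Yeast served to express human transcription factors as GST fusions, which were then captured on glutathione beads and labelled with DNA barcodes. Pooled with a tag-only sample, they were incubated with 200 nmole of a 16-mer random double-stranded DNA library for 30 min at room temperature in Tris/NaCl/DTT/glycerol buffer, washed, crosslinked with 0.1% formaldehyde, ligated by proximity, amplified by PCR and sequenced. Dividing each hexamer's read frequency for a factor by its frequency for the tag-only sample gives the binding signal.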

ETV3L = target: T2, ETV3L (Homo sapiens, UniProt Q6ZN32 1-361)
T2 sequence: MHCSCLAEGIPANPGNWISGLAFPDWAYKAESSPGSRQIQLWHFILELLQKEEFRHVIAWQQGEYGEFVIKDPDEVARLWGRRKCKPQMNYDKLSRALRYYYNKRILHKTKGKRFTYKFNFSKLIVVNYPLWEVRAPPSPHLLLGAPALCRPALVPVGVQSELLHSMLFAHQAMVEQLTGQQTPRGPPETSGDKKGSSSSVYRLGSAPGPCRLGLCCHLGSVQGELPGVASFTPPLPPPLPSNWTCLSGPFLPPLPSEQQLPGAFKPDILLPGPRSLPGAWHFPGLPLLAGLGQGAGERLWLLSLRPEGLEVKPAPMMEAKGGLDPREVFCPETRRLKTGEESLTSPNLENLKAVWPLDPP
How it was run: as §1

ETS2 = target: T3, ETS2 (Homo sapiens, UniProt P15036 1-469)
T3 sequence: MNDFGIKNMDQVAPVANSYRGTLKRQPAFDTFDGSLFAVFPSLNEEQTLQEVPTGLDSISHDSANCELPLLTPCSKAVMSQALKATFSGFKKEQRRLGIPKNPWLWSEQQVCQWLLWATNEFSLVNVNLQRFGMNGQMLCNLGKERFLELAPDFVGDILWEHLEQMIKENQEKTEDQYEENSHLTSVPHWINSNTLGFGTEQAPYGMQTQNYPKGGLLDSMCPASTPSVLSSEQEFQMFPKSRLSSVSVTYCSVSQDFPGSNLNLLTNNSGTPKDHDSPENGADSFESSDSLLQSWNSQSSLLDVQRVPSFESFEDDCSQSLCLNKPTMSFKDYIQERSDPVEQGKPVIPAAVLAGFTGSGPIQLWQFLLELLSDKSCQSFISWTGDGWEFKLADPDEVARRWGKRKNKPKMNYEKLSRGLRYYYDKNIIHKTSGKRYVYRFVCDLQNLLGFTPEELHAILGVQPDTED
How it was run: as §1

SPDEF = target: T4, SPDEF (Homo sapiens, UniProt O95238 1-335)
T4 sequence: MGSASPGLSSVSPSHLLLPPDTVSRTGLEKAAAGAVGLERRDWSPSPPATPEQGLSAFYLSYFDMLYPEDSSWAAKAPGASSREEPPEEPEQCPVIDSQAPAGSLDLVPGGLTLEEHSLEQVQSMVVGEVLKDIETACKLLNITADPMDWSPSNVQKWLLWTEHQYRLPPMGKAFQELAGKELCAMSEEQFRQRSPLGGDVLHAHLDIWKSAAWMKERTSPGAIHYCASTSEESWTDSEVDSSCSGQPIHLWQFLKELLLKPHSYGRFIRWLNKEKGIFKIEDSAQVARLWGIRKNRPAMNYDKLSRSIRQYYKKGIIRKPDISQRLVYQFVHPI
How it was run: as §1

ETV7 = target: T5, ETV7 (Homo sapiens, UniProt Q9Y603 1-341)
T5 sequence: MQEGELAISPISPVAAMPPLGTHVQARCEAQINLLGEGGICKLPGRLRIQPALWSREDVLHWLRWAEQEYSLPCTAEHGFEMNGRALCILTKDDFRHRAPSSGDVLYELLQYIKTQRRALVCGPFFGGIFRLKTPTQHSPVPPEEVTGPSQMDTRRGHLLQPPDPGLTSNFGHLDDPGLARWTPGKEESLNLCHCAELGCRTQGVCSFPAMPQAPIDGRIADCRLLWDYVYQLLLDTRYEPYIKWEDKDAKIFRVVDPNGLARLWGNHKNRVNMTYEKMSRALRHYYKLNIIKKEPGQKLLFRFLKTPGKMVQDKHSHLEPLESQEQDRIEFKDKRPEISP
How it was run: as §1

ELF5 = target: T6, ELF5 (Homo sapiens, UniProt Q9UKW6-2 1-255)
T6 sequence: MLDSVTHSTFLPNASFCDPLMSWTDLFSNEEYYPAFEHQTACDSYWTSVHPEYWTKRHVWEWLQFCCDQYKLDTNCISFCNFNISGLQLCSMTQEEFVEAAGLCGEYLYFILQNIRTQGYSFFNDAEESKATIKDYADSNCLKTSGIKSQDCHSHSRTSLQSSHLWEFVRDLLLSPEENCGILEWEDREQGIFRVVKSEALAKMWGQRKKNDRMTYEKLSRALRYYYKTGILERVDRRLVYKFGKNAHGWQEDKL
How it was run: as §1

ETV3 = target: T7, ETV3 (Homo sapiens, UniProt P41162-2 1-143)
T7 sequence: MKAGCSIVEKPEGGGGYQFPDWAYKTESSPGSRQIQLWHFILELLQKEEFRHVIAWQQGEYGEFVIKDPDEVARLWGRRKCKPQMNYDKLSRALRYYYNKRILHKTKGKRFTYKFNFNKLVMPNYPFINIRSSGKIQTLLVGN
How it was run: as §1

ETV6 = ETV6 (Homo sapiens, UniProt P41212 1-452)
ETV6, sequence (P41212 whole entry): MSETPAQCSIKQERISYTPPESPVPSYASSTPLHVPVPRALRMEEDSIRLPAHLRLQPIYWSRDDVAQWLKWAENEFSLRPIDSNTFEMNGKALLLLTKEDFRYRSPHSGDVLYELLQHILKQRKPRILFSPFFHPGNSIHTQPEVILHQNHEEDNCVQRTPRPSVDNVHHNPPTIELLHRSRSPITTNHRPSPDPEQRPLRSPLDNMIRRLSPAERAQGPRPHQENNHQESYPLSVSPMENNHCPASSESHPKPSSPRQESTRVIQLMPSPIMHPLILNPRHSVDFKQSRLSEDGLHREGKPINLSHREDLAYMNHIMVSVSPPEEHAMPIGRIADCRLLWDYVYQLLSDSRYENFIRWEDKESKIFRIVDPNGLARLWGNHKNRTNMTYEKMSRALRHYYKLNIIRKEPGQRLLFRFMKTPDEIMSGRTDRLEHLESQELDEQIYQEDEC
How it was run: as §1

TATGCA
binding signal (ERF): 1.25 fold enrichment (6-mer frequency, TF over GST control)
binding signal (ETV3L): 1.27 fold enrichment (6-mer frequency, TF over GST control)
binding signal (ETS2): 1.29 fold enrichment (6-mer frequency, TF over GST control)
binding signal (SPDEF): 1.36 fold enrichment (6-mer frequency, TF over GST control)
binding signal (ETV7): 1.18 fold enrichment (6-mer frequency, TF over GST control)
binding signal (ELF5): 1.23 fold enrichment (6-mer frequency, TF over GST control)
binding signal (ETV3): 1.33 fold enrichment (6-mer frequency, TF over GST control)
binding signal (ETV6): 1.15 fold enrichment (6-mer frequency, TF over GST control)

AAAGGG
binding signal (ERF): 1.09 fold enrichment (6-mer frequency, TF over GST control)
binding signal (ETV3L): 1.09 fold enrichment (6-mer frequency, TF over GST control)
binding signal (ETS2): 1.13 fold enrichment (6-mer frequency, TF over GST control)
binding signal (SPDEF): 1.04 fold enrichment (6-mer frequency, TF over GST control)
binding signal (ETV7): 1.09 fold enrichment (6-mer frequency, TF over GST control)
binding signal (ELF5): 1.19 fold enrichment (6-mer frequency, TF over GST control)
binding signal (ETV3): 1.18 fold enrichment (6-mer frequency, TF over GST control)
binding signal (ETV6): 1.1 fold enrichment (6-mer frequency, TF over GST control)

CCGACG
binding signal (ERF): 1.32 fold enrichment (6-mer frequency, TF over GST control)
binding signal (ETV3L): 1.23 fold enrichment (6-mer frequency, TF over GST control)
binding signal (ETS2): 1.33 fold enrichment (6-mer frequency, TF over GST control)
binding signal (SPDEF): 1.19 fold enrichment (6-mer frequency, TF over GST control)
binding signal (ETV7): 1.34 fold enrichment (6-mer frequency, TF over GST control)
binding signal (ELF5): 1.28 fold enrichment (6-mer frequency, TF over GST control)
binding signal (ETV3): 1.16 fold enrichment (6-mer frequency, TF over GST control)
binding signal (ETV6): 1.31 fold enrichment (6-mer frequency, TF over GST control)

CGGAAA
binding signal (ERF): 1.77 fold enrichment (6-mer frequency, TF over GST control)
binding signal (ETV3L): 2.05 fold enrichment (6-mer frequency, TF over GST control)
binding signal (ETS2): 2.07 fold enrichment (6-mer frequency, TF over GST control)
binding signal (SPDEF): 2.03 fold enrichment (6-mer frequency, TF over GST control)
binding signal (ETV7): 1.97 fold enrichment (6-mer frequency, TF over GST control)
binding signal (ELF5): 2.58 fold enrichment (6-mer frequency, TF over GST control)
binding signal (ETV3): 2.26 fold enrichment (6-mer frequency, TF over GST control)
binding signal (ETV6): 2.53 fold enrichment (6-mer frequency, TF over GST control)

TCCGGG
binding signal (ERF): 1.38 fold enrichment (6-mer frequency, TF over GST control)
binding signal (ETV3L): 1.4 fold enrichment (6-mer frequency, TF over GST control)
binding signal (ETS2): 1.67 fold enrichment (6-mer frequency, TF over GST control)
binding signal (SPDEF): 2.46 fold enrichment (6-mer frequency, TF over GST control)
binding signal (ETV7): 1.44 fold enrichment (6-mer frequency, TF over GST control)
binding signal (ELF5): 2.39 fold enrichment (6-mer frequency, TF over GST control)
binding signal (ETV3): 1.71 fold enrichment (6-mer frequency, TF over GST control)
binding signal (ETV6): 1.77 fold enrichment (6-mer frequency, TF over GST control)

TTTCCA
binding signal (ERF): 1.32 fold enrichment (6-mer frequency, TF over GST control)
binding signal (ETV3L): 1.41 fold enrichment (6-mer frequency, TF over GST control)
binding signal (ETS2): 1.38 fold enrichment (6-mer frequency, TF over GST control)
binding signal (SPDEF): 1.29 fold enrichment (6-mer frequency, TF over GST control)
binding signal (ETV7): 1.35 fold enrichment (6-mer frequency, TF over GST control)
binding signal (ELF5): 1.43 fold enrichment (6-mer frequency, TF over GST control)
binding signal (ETV3): 1.45 fold enrichment (6-mer frequency, TF over GST control)
binding signal (ETV6): 1.54 fold enrichment (6-mer frequency, TF over GST control)

ATTAGC
binding signal (ERF): 1.09 fold enrichment (6-mer frequency, TF over GST control)
binding signal (ETV3L): 1.13 fold enrichment (6-mer frequency, TF over GST control)
binding signal (ETS2): 1.13 fold enrichment (6-mer frequency, TF over GST control)
binding signal (SPDEF): 1.09 fold enrichment (6-mer frequency, TF over GST control)
binding signal (ETV7): 1.17 fold enrichment (6-mer frequency, TF over GST control)
binding signal (ELF5): 1.1 fold enrichment (6-mer frequency, TF over GST control)
binding signal (ETV3): 1.16 fold enrichment (6-mer frequency, TF over GST control)
binding signal (ETV6): 1.1 fold enrichment (6-mer frequency, TF over GST control)
